# Compound activity deposited in PubChem BioAssay by National Center for Advancing Translational Sciences (NCATS).
# IL-1B inflam inh: qHTS for Inhibitors of Inflammasome Signaling: IL-1-beta AlphaLISA Primary Screen; THP-1 LPS/ATP IL-1B secretion, AlphaLISA, 16 h; hits give low values; activity change, % at 57.5 µM; 360,000 compounds, 4.7% hits; AID 743279, 2014; in the data active means activity change below about -50%; inconclusive means mostly about -30% to -49%
#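 Secreted IL-1B measured by AlphaLISA bead assay after 16 h compound exposure of THP-1 cells; compounds (final up to 57.5 uM) added 1 h before LPS (250 ng/mL) and ATP (1.25 mM) stimulation; lower signal means less secretion.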
# KB-V1 MDR tox: qHTS assay for MDR1-selective chemotherapeutics: Primary screen using the drug-selected MDR subline cells KB-V1; KB-V1 MDR cells viability, CellTiter-Glo, 72 h; Potency, µM (series often up to 46.1 µM), most hits filed as cytotoxic; 400,000 compounds, 3.4% hits; AID 1347076, 2019; further: potency means the concentration at half of the fitted maximal effect; nearly all actives have a fitted effect of over 60% in size
#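 Readout: CellTiter-Glo luminescence, 10 min after addition. Cells: KB-V1 MDR subline, 72 h at 37 degrees C with compound. Analysis: corrected, normalized data fitted to concentration-effect curves.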
# KB-3-1 tox: qHTS assay for MDR1-selective chemotherapeutics: Primary screen using the parental adenocarcinoma cell KB-3-1; KB-3-1 viability, CellTiter-Glo ATP luminescence, 72 h; Potency, µM (titrated, usually from 46.1 µM), most hits filed as cytotoxic; 400,000 compounds, 1.4% hits; further: potency means the concentration at half of the fitted maximal effect; nearly all actives have a fitted effect of over 60% in size
#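 Viability of parental KB-3-1 cells, measured by CellTiter-Glo luminescence, followed a 72 h incubation at 37 °C with pinned compounds in phenol-red-free DMEM containing 10% FBS.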
# HT1080NT lethal: qHTS for induction of synthetic lethality in tumor cells producing 2HG: qHTS for the HT-1080-NT fibrosarcoma cell line | Potency, µM (top dose mostly 46.1 µM), for the others: at the top dose activity, negative = less viability, usual class: cytotoxic | HT-1080-NT fibrosarcoma viability, CellTiter-Glo ATP luminescence, 48 h | 360,000 compounds, 1.6% hits;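 further: NT is the 2HG producing partner of a matched IDH1 knockdown line; potency means the concentration at half of the fitted maximal effect; 0% = DMSO-treated cells and -100% = media-only wells without cells; nearly all actives have a fitted effect of over 55% in size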
#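 Luminescent CellTiter-Glo readout after 48 hours of compound exposure at 37 degrees C defined viability of HT-1080-NT cells. Activity was normalized to DMSO wells and cell-free media wells; concentration-response curves were fitted and assigned curve classes.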
# HT1080 IDH1KD tx: qHTS for induction of synthetic lethality in tumor cells producing 2HG: qHTS for the HT-1080-IDH1KD cell line. Potency, µM (titrated, usually from 46.1 µM), without a hit: top-dose activity, negative = toxicity, actives largely listed as cytotoxic. HT-1080 IDH1 knockdown viability, ATP luminescence, 48 h. AID 686971, 2013. 360,000 compounds, 2% hits;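 further: potency means the concentration at half of the fitted maximal effect; 0% = DMSO wells and -100% = cell-free medium wells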
#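 In this qHTS, HT-1080 cells depleted of IDH1 are exposed for 48 h at 37 °C to compound titrations. Toxicity is scored from CellTiter-Glo luminescence, with DMSO as full viability and medium alone as none.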
# * hit, by the source's call; i = inactive; ? = inconclusive; nt = no result given; [ ] = another dose, or the depositor's remark. An excerpt weighted towards active compounds, which were near 8.8% of everything screened. Unless noted, the call rests on the fitted dose curve; in most records, active means well fitted curve in the direction sought with a large enough effect; inconclusive means small, poorly fitted or top-dose-only effect, or another doubt; inactive means no such curve, though single readings can be large; an effect the other way counts as inactive or inconclusive. Unless noted, on the % scale 0 is the no-effect control and ±100 the full control effect.
SMILES,IL-1B inflam inh,KB-V1 MDR tox,KB-3-1 tox,HT1080NT lethal,HT1080 IDH1KD tx
CCC(C)c1ccc(NC(=O)NCCN2CCCCC2)cc1 (stereo not drawn),-52.0*,i,i,?,?
Cc1cc(F)cc(-c2cc(C(=O)NCc3ccccn3)[nH]n2)c1,-86.1*,i,i,?,20.5%
Cc1nc2c(OCc3ccc(F)c(F)c3)cccn2c1N(C)C(=O)CCC1CCCC1,-12.8,i,i,?,18.4µM*
CCOC(=O)C1C(=O)C=C(c2ccc(C)cc2)CC1c1ccc([N+](=O)[O-])cc1 (stereo not drawn),4.2,7.31µM*,i,0.5%,5.3%
Brc1ccc2c(ccc[n+]2CCc2ccccc2)c1,nt,i,?,nt,nt
COc1ccc2ccccc2c1-c1sc(Nc2ccccc2)n[n+]1-c1ccc(F)cc1,-78.1*,i,i,?,?
CCC(=O)Oc1ccc(NC(=O)c2ccc(S(=O)(=O)N3CCCC3)cc2)cc1,0.3,i,i,-12.7%,-23.3%
COc1ccc(C(=O)Nc2ccc(NC(=O)c3cccs3)cc2)cc1OC,nt,i,i,nt,nt
Cc1ccc(-n2[nH]c(C)c(C=Nc3ccc4[nH]c(=O)[nH]c4c3)c2=O)cc1C,-17.5,?,?,23.1µM*,23.1µM*
CCCC(=O)Nc1cc(C(=O)O)ccc1S(=O)(=O)c1ccc(Cl)cc1,8.6,i,i,9.8%,8.3%
CCCCCCCCN1C(=O)[C@H](CC(=O)NCCC(C)C)C[C@@]2(C(=O)OC)CCCCC=C12,-60.0*,?,i,?,-26.3%
COc1ccccc1-c1nc(-c2ccc(C)nc2OC)no1,-20.7,i,i,-12.5%,0.3%
COc1ccc(/C=N/Nc2nc(C)cc(-c3ccccc3)n2)cc1OC,?,i,i,-27.5%,-24.4%
Cc1ccc(NC(=O)Nc2cnccn2)cc1,-1.7,i,i,23.8%,3.6%
O=C(CSc1ccc(F)cc1)Nc1ccc2c(c1)C(=O)NC2=O,4.1,i,i,-4.3%,9.9%
COC(=O)C1=C(C(=O)OC)[C@@H]2N(Cc3ccccc3)c3ccccc3[C@@]23C[C@@H](C(=O)OC)N(C(=O)c2ccc(Br)cc2)C3=N1,8.0,?,?,-18.4%,?
O=C1CCCCC1C(=O)c1cn(-c2ccc(Cl)c(Cl)c2)nn1 (stereo not drawn),38.8,i,i,4.7%,-4.2%
COc1cccc(CN(C)C(=O)c2ccc(S(=O)(=O)Nc3cccc(C)c3C)cc2)c1OC,-11.9,?,i,-11.8%,-24.2%
CCCCNC(=O)C1CC(=O)N(CCc2ccc(C)cc2)C1 (stereo not drawn),14.7,i,i,16.9%,10.0%
CC(O)(CS(=O)(=O)Cc1cccc(C(F)(F)F)c1)C(=O)Nc1cccc(C(F)(F)F)c1 (stereo not drawn),-8.5,?,i,?,15.8µM*
Cc1ccc(/C=N/NC(=O)c2ccc(N(C)S(=O)(=O)c3ccccc3)cc2)cc1,-53.1*,i,i,-18.6%,?
O/N=C/c1ccc(OCc2ccccc2)c(Br)c1,?,11.6µM*,?,-21.0%,-14.0%
O=S(=O)(c1ccc(Cl)cc1)N1CCN(Cc2c[nH]c3ccccc23)CC1,3.7,i,i,-1.1%,2.7%
O=C(C=Cc1ccccc1Cl)c1ccccc1,-11.2,i,i,23.1µM*,?
COc1ccccc1C(=O)NCC1(c2ccccc2)CCCC1,-76.9*,i,i,15.3%,-3.9%
O=C(Cn1nc(-c2ccccc2)c2c(c1=O)CCCC2)Nc1ccc(F)c(Cl)c1,nt,?,23.1µM*,nt,nt
NC(=O)CSc1oc(-c2ccco2)nc1S(=O)(=O)c1ccc(F)cc1,3.5,i,i,9.1%,15.5%
